# Laboratory results as given in the supplement of paper PMC9950053.
# Where a name gives a salt, the structure may show the parent alone.
# Tested on: Danio rerio larvae (5 dpf)
# Experiment: excitability (activity period 17 minus period 16, 1-s interval sound) minus DMSO control (percentage points); higher = more acoustic excitability than DMSO larvae
# Settings: 10 µM; exposure time: 3 h pre-incubation + 3 h imaging
# Method: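 Wild-type 5 dpf zebrafish larvae (n=48 per drug, 96-well plates, 28.5 °C) were exposed to Tocris FDA-approved library compounds at 10 µM (0.1% DMSO) for 3 h before and 3 h during imaging. Images were taken every 6 s during visual and acoustic stimuli, and larvae were tracked with Z-LaP Tracker. Each measure is the treated-group mean minus the DMSO control mean (n=844), in percentage points. This mapping covers compounds with 5-character plate codes.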
row,Structure (SMILES),excitability
1,N#C[C@@H]1C[C@@H]2C[C@@H]2N1C(=O)[C@@H](N)C12CC3CC(CC(O)(C3)C1)C2 [Saxagliptin hydrochloride],2.14
2,COc1cc(N)c(Cl)cc1C(=O)NC1CCN(CCCOc2ccc(F)cc2)CC1OC (configuration not stated) [Cisapride],18.5
3,C#CCN[C@@H]1CCc2ccccc21 [Rasagiline mesylate],-0.121
4,CNC(=O)c1cc(Oc2ccc(NC(=O)Nc3ccc(Cl)c(C(F)(F)F)c3)cc2)ccn1 [Sorafenib],13.1
5,OCc1cc(C(O)CNCCCCCCOCCCCc2ccccc2)ccc1O (configuration not stated) [Salmeterol xinafoate],13.1
6,COc1ccccc1OCC(O)CN1CCN(CC(=O)Nc2c(C)cccc2C)CC1 (configuration not stated) [Ranolazine dihydrochloride],4.28
7,CN(C)C(=N)NC(=N)N [Metformin hydrochloride],6.55
8,OC(c1cc(C(F)(F)F)nc2c(C(F)(F)F)cccc12)C1CCCCN1 (configuration not stated) [Mefloquine hydrochloride],13.3
9,NS(=O)(=O)c1cc2c(cc1Cl)NC(C1CC3C=CC1C3)NS2(=O)=O (configuration not stated) [Cyclothiazide],0.365
10,CC(=O)Nc1ccc(O)cc1 [Acetaminophen],-1.73
11,N#Cc1ccc2[nH]cc(CCCCN3CCN(c4ccc5oc(C(N)=O)cc5c4)CC3)c2c1 [Vilazodone hydrochloride],17
12,CCc1nc(N)nc(N)c1-c1ccc(Cl)cc1 [Pyrimethamine],6.57
13,CN[C@H]1CC[C@@H](c2ccc(Cl)c(Cl)c2)c2ccccc21 [Sertraline hydrochloride],10.4
14,CNS(=O)(=O)Cc1ccc2[nH]cc(CCN(C)C)c2c1 [Sumatriptan succinate],-4.97
15,COc1cc([C@@H]2c3cc4c(cc3[C@@H](O[C@@H]3O[C@@H]5CO[C@@H](C)O[C@H]5[C@H](O)[C@H]3O)[C@H]3COC(=O)[C@H]23)OCO4)cc(OC)c1O [Etoposide],9.95
16,NC(=O)OCC(COC(N)=O)c1ccccc1 [Felbamate],-3.94
17,CNCc1ccc(-c2[nH]c3cc(F)cc4c3c2CCNC4=O)cc1 [Rucaparib camsylate],13.1
18,COc1cc2nccc(Oc3ccc(NC(=O)C4(C(=O)Nc5ccc(F)cc5)CC4)cc3)c2cc1OC,16.9
19,O=C1CCc2ccc(OCCCCN3CCN(c4cccc(Cl)c4Cl)CC3)cc2N1 [Aripiprazole],16.5

row,Structure (SMILES),excitability
1,Cc1cc2c(s1)Nc1ccccc1N=C2N1CCN(C)CC1 [Olanzapine],2.72
2,CC(C)(C(=O)O)c1ccc(C(O)CCCN2CCC(C(O)(c3ccccc3)c3ccccc3)CC2)cc1 (configuration not stated) [Fexofenadine hydrochloride],-5.03
3,Clc1ccc2nsnc2c1NC1=NCCN1 [Tizanidine hydrochloride],6.39
4,CC(C)OC(=O)C(C)(C)Oc1ccc(C(=O)c2ccc(Cl)cc2)cc1 [Fenofibrate],4.72
5,C[C@H]1O[C@H](O[C@H]2[C@H](O)[C@@H](O)[C@@H](O[C@H]3[C@H](O)[C@@H](O)C(O)O[C@@H]3CO)O[C@@H]2CO)[C@H](O)[C@@H](O)[C@@H]1N[C@H]1C=C(CO)[C@@H](O)[C@H](O)[C@H]1O (some centres not stated) [Acarbose],-4.36
6,COCCc1ccc(OCC(O)CNC(C)C)cc1 (configuration not stated) [Metoprolol tartrate],-6.24
7,COc1ccccc1Oc1c(NS(=O)(=O)c2ccc(C(C)(C)C)cc2)nc(-c2ncccn2)nc1OCCO [Bosentan],-2.37
8,O=C(O)C[C@H](O)C[C@H](O)/C=C/c1c(C2CC2)nc2ccccc2c1-c1ccc(F)cc1 [Pitavastatin calcium],-1.16
9,CN(C)CCc1c[nH]c2ccc(C[C@H]3COC(=O)N3)cc12 [Zolmitriptan],4.24
10,CC[C@H]1OC(=O)[C@H](C)[C@@H](O[C@H]2C[C@@](C)(OC)[C@@H](O)[C@H](C)O2)[C@H](C)[C@@H](O[C@@H]2O[C@H](C)C[C@H](N(C)C)[C@H]2O)[C@](C)(O)C[C@@H](C)CN(C)[C@H](C)[C@@H](O)[C@]1(C)O [Azithromycin],15.8
11,C[C@@H]1C[C@H]2[C@@H]3CCC4=CC(=O)C=C[C@]4(C)[C@@]3(F)[C@@H](O)C[C@]2(C)[C@@]1(O)C(=O)CO [Dexamethasone],-4.14
12,OCCN1C[C@H](O)[C@@H](O)[C@H](O)[C@H]1CO [Miglitol],4.04
13,CCCC1O[C@@H]2C[C@H]3[C@@H]4CCC5=CC(=O)C=C[C@]5(C)[C@H]4[C@@H](O)C[C@]3(C)[C@]2(C(=O)CO)O1 (some centres not stated) [Budesonide],1.14
14,O=c1n(CCCN2CCN(c3cccc(Cl)c3)CC2)nc2ccccn12 [Trazodone hydrochloride],20.3
15,CCCc1nn(C)c2c(=O)[nH]c(-c3cc(S(=O)(=O)N4CCN(C)CC4)ccc3OCC)nc12 [Sildenafil citrate],4.28
16,CC(=O)Oc1cc2c(s1)CCN(C(C(=O)C1CC1)c1ccccc1F)C2 (configuration not stated) [Prasugrel],5.89
17,CCCCCCCN(CC)CCCC(O)c1ccc(NS(C)(=O)=O)cc1 (configuration not stated) [Ibutilide hemifumarate],13.3
18,CC(C)COCC(CN(Cc1ccccc1)c1ccccc1)N1CCCC1 (configuration not stated) [Bepridil hydrochloride],14.7
